Consider nine compounds from PubChem BioAssay (NCATS).

Molecules are shown by their SMILES. Inconclusive results are not listed. Values without a mark were called inactive. The call rests on the fitted dose curve; in most records, active means well fitted cell-killing curve with a large enough effect; inconclusive means small, poorly fitted or top-dose-only effect, or effect the other way; inactive means flat fitted curve, though single readings scatter.
On the % scale 0 is the no-effect control and ±100 the full control effect.

For this experiment, the system named is HeLa. The experiment is described as follows: Primary qHTS to identify gynecologic anti-cancer compounds using libraries of approved drugs and bioactive compounds (AID 1345084). Further: nearly all actives have a fitted effect of over 55% in size. To be noted: Gynecologic cancer cell panel viability, ATPlite luminescence, 48 h; series mostly up to 57.5 µM; activity change, negative = cytotoxicity: at the top concentration. A digest of the protocol: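 Cells, 1,000 per well, plated 16 h, then exposed 48 h at 37 C to compounds. Viability by ATPlite luminescence after 15 min at room temperature.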
For orientation: In qHTS, concentration-response curves come from the screen itself.
Regarding `CC(=O)O[C@H]1[C@H](C)[C@@H](O)[C@H]2[C@@H]1C=C(C(=O)O)[C@H]1C[C@@H]3[C@H]([C@H]21)[C@H]1C(=O)O[C@@H]2CC[C@@]3(C)O[C@]1(O)[C@@H]2C`, the “activity change, negative = cytotoxicity” value was 3.24% [at 25.3 µM].

As to `CC(=O)OC(CSC1CCC(=O)OC(C)CCC(=O)C1)C(=O)O` (centres undefined), the “activity change, negative = cytotoxicity” value was -12.9% [at 38.5 µM].

On to `CC(/C=C/C1(O)C(C)CC(O)CC1(C)C)OC1OC(CO)C(O)C(O)C1O` (centres undefined), for which the “activity change, negative = cytotoxicity” value was 3.77% [at 38.5 µM].

As to `CC(=O)N[C@H]1CCN(c2ccc(C3=NOC(CN[S+](=O)([O-])C(C)C)C3)cc2F)C1` (some centres undefined), the “activity change, negative = cytotoxicity” value was 17.6%.

With `CC1CCC2C(C)(C)C(O)CCC2(C)C12Cc1c(O)cc3c(c1O2)C(N)=NC3` (centres undefined), the “activity change, negative = cytotoxicity” value was 19.6% [at 38.5 µM].

Regarding `CNC(=O)Nc1ccc(OC)c(NC(=O)NC(=O)c2cc(F)c(F)cc2Cl)c1`, the “activity change, negative = cytotoxicity” value was 12.2%.

As to `CCCC(N[C@@H](C)C(=O)N1[C@H](C(=O)O)C[C@@H]2CCCC[C@@H]21)C(=O)OCC` (some centres undefined), the “activity change, negative = cytotoxicity” value was 1.38%.

`C/C=C(\C)C(=O)O[C@@H](C)[C@H]1CC[C@]2(O)C3CCC4C[C@@H](OC5CC(OC)C(OC6CC(OC)C(OC7CC(OC)C(OC8OC(C)C(OC9OC(CO)C(O)C(O)C9O)C(OC)C8O)C(C)O7)C(C)O6)C(C)O5)CC[C@]4(C)C3[C@H](O)[C@@H](O)[C@]12C` (some centres undefined): the activity change, negative = cytotoxicity was 3.49% [at 6.55 µM].

`CC1OC(O[C@H]2[C@@H](O)C[C@@]3(C)C([C@H](O)C[C@]4(C)C3CC=C3C5CC(C)(C)CC[C@]5(C(=O)OC5OC(CO)C(O)C(O)C5OC5OCC(OC6OCC(OC7OCC(O)C(O)C7O)C(O)C6O)C(OC6OCC(O)(CO)C6O)C5O)CC[C@]34C)[C@]2(C)CO)C(O)C(O)C1O` (some centres undefined): the activity change, negative = cytotoxicity is 2.57% [at 6.55 µM].
